Source: PubChem BioAssay (The Scripps Research Institute Molecular Screening Center)
DAX1 inh-1 – inhibitors of DAX1 repression of SF-1 activated StAR promoter. inhibition, % at 6.8 µM. HEK293T StAR-luciferase reporter, SF-1/DAX-1 repression relief. 1.1% of 370,000 active. AID 652010;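 active means inhibition above the mean over all tested compounds plus 3 SD, cut at about 3.6% in these data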;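 further: 0% = DAX-1 cells with DMSO and 100% = cells lacking DAX-1 with DMSO; higher inhibition means more luminescence from relief of DAX-1 repression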
DAX1 inh-2 – inhibitors of human orphan nuclear receptor DAX1 (NR0B1). 0.99% of 340,000 active. inhibition, % at 6.75 µM. HEK293 Gal4-DAX1 luciferase reporter, luminescence;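 active means inhibition above the mean over all tested compounds plus 3 SD, cut at about 4.2% in these data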;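 further: 0% = DAX1-transfected cells with DMSO and 100% = empty-vector control cells with DMSO; inhibition shows as a rise in luminescence from relieved DAX1 repression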
Target sequence (P51843 207-470 limits assumed): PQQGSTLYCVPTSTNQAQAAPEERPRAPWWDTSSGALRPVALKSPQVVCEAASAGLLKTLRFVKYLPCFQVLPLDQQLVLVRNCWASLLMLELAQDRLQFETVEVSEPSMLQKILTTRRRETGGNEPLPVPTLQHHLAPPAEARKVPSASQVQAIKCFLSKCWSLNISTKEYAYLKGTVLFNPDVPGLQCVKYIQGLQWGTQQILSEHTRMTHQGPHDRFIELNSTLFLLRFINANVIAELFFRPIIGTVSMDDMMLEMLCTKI
hgDAF12 agonist – hgDAF-12 agonism, primary luciferase screen | 1.8% of 370,000 active | activation, % at 6.8 µM | HEK293 GAL4-hgDAF12 UAS-luciferase reporter, agonist luminescence; normalized to butyrate control;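 active means activation above a cutoff set at the mean of all screened compounds plus 3 SD, cut at about 10% in these data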;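 further: 0% = DMSO wells and 100% = sodium butyrate wells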
ssDAF-12 act – activates DAF-12 receptor from parasite S. stercoralis. HEK293 ssDAF-12/GRIP1 lit1-tk-luc reporter, luminescence; % of 3 µM dafachronic acid response. 1% of 370,000 active. activation, % at 6.8 µM;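 active means activation above the mean over all tested compounds plus 3 SD, cut at about 0.9% in these data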;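 further: 0% = DMSO-only wells and 100% = 3 µM delta7-dafachronic acid wells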
hcDAF-12 act – activates DAF-12 receptor from parasite H. contortus; HEK293 hcDAF-12 lit1-tk-luc reporter, luminescence; 0% DMSO, 100% Δ7-dafachronic acid; activation, % at 6.8 µM; 1.4% of 370,000 active; AID 652067;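 active means activation above the mean of all tested compounds plus 3 SD, cut at about 5.5% in these data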;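 further: 100% = response to 3 µM Δ7-dafachronic acid high control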
Starred values were filed as active, the others as inactive; . = no result shown. Only some compounds are listed: those with a hit (about 4.1% of all), similar ones and a draw of the others.

SMILES	DAX1 inh-1	DAX1 inh-2	hgDAF12 agonist	ssDAF-12 act	hcDAF-12 act
CCn1cc([N+](=O)[O-])c(C(=O)NCc2ccc3c(c2)OCO3)n1	0.0	4.9*	-0.3	-1.1	1.4
C=CCN1C/C(=C/c2ccccc2)N2C(=O)CC(c3ccccc3)N=C12 (stereo unspecified)	.	.	-0.4	-2.1	-1.9
[O-][n+]1ccc(C(O)c2ccccc2)cc1 (stereo unspecified)	-0.4	5.1*	-0.9	-1.0	2.6
CC(=O)c1ccc(NC(=O)CSc2nc(N)c3cc4c(nc3n2)CCCC4)cc1	-0.4	-0.9	4.5	-1.6	1.2
Cc1ccc2oc(-c3cccc(NC(=O)C4CCCO4)c3)nc2c1 (stereo unspecified)	1.2	1.0	3.8	-0.1	4.5
COc1ccc(Cl)cc1-c1cc(C(=O)Nc2ccccc2)[nH]n1	3.5	.	6.2	0.0	3.5
S=C(Nc1ccccc1)N1CCN(c2ccccn2)CC1	-0.7	-0.4	-2.5	1.9*	-1.5
c1ccc(CCn2nnc3ccccc32)cc1	2.4	6.3*	8.3	-1.2	2.6
CC1CCN(C(=O)c2cc(-c3ccc4c(c3)OCO4)on2)CC1	1.5	1.3	11.6*	0.2	3.8
CC(C)Oc1cccc(-c2n[nH]c(=S)n2N=Cc2ccc(OCc3ccccc3)cc2)c1	0.6	.	5.2	-0.7	0.7
C=CCN1C(=O)[C@H](CC(=O)N2CCC(c3ccccc3)CC2)[C@@]2(C(=O)OCC)CCCC=C12	-1.5	.	0.8	-1.3	-2.7
O=C(CSc1nnc(SCc2cccc3ccccc23)s1)Nc1ccc(S(=O)(=O)Nc2nccs2)cc1	2.3	.	2.6	-1.1	-1.5
CCN(CC)C(=O)CC[C@@H]1CC[C@]2(CCCN(Cc3ccccc3)C2)O1	0.1	.	0.3	-0.6	-0.2
CCCCNC(=S)N/N=C/c1sccc1C	-0.5	2.2	10.9*	-1.2	-1.4
CCOc1ccccc1NC(=O)c1cc2ccccc2oc1=O	0.1	2.3	0.6	-0.7	1.4
Oc1ccc2ccccc2c1CNc1ccccc1	0.1	-0.6	5.5	1.7*	3.2
CC(=O)Nc1ccc(S(=O)(=O)N[C@@H](C)C(=O)OCC(=O)c2ccc(Br)s2)cc1	1.1	8.1*	0.0	-1.2	0.5
COc1ccc(/C=C2\SC(=O)N(CC(=O)N(C)C3CCS(=O)(=O)C3)C2=O)cc1 (stereo unspecified)	1.4	1.3	1.6	1.0*	1.8
COc1ccc(CCNC(C)=O)cc1	-0.1	0.7	-1.2	-1.3	3.1
O=C(NCc1ccc(Cl)cc1)c1ccc(CSc2nc3ccncc3[nH]2)cc1	-0.6	-2.3	-0.3	-1.2	-1.8
Cc1ccc(C(C)(C)NC(=O)C2CCC(=O)N(CCCN3CCOCC3)C2)cc1 (stereo unspecified)	0.2	0.5	-0.2	-1.1	0.5
CCOc1ccc(NC(=O)CN2CCc3ccccc3C2)cc1	-0.8	2.6	2.5	-0.9	2.2
O=C(Nc1nc2c(F)cc(F)cc2s1)C1CCN(C(=O)c2ccc(F)cc2)CC1	4.0*	2.3	10.2	0.3	5.2
COC(=O)[C@]12CCCCC=C1N(Cc1ccc(OC)cc1)C(=O)[C@@H]2CC(=O)N1CCN(C(=O)C2CC2)CC1	0.8	.	-0.1	-0.8	-0.9
Cc1ccc(NC(=O)/C(C#N)=C(\N)C(Cl)(Cl)Cl)nc1	.	8.1*	.	.	.
CCN(Cc1ccccc1)S(=O)(=O)c1ccc(C(=O)N(CCCN(C)C)c2nc3c(F)cccc3s2)cc1	0.8	1.4	1.0	-1.1	5.7*
c1ccc(-c2cc(-c3cc(-c4ccccc4)on3)no2)cc1	0.5	0.9	1.2	-1.3	-0.2
CCOc1ccc(N(CC(=O)Nc2ccc(C)cc2)S(C)(=O)=O)cc1	0.8	1.8	12.3*	-0.2	3.2
COC(=O)c1ccc(NC(=O)c2ccccc2C(=O)Nc2ccc(C(=O)OC)cc2)cc1	-0.2	1.9	-1.1	-2.0	-2.5
